# Measurements taken from PubChem BioAssay AID1729 (National Center for Advancing Translational Sciences (NCATS), 2009).
# Inconclusive results are not listed. The source made the active and inactive calls. Calls follow the shape of the dose curve; as a rule, active = well fitted curve in the direction sought with a large enough effect; inconclusive = small, poorly fitted or top-dose-only effect, or effect the other way, or another doubt; inactive = no such curve, though single readings can be large or run the other way.
# Target: Epidermal growth factor receptor (Homo sapiens) (UniProt P00533)
# Sequence (P00533 whole entry T790M, looked up): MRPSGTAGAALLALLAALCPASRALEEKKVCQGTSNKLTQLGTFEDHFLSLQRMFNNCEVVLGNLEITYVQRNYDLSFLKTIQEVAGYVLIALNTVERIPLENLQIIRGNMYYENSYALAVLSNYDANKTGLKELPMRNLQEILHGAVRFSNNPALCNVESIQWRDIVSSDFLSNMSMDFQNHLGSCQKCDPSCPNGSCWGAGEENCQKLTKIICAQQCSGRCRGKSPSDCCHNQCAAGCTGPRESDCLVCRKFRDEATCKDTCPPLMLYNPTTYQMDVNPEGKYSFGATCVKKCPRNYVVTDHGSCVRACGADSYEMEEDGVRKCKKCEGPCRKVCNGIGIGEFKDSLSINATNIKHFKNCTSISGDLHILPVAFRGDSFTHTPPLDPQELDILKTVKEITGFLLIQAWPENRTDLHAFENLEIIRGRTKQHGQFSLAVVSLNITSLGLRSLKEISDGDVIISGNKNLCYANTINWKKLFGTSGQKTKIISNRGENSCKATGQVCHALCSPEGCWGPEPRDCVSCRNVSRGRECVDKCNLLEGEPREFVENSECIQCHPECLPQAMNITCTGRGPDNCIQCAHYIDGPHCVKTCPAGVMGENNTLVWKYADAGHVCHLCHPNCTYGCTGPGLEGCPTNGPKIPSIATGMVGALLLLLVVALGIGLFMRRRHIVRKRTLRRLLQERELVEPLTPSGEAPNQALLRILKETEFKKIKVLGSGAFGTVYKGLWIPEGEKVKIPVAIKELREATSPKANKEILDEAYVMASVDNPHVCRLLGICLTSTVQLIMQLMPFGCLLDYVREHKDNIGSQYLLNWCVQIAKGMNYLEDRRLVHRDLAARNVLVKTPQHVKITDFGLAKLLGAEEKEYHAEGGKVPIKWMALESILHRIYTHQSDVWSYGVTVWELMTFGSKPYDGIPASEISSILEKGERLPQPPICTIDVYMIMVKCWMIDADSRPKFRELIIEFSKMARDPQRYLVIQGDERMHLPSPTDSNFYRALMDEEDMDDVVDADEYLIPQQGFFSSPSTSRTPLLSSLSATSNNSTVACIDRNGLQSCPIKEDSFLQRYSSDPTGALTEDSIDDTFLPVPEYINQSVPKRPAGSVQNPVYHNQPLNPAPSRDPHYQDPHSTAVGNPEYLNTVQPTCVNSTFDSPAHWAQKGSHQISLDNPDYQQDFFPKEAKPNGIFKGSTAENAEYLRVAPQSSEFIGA
# Assay: Assay for Inhibitors of the ERK Signaling Pathway using a Homogeneous Screening Assay: EGFR T790M Kinase Inhibition
# Source text: qHTS Assay for Inhibitors of the ERK Signaling Pathway using a Homogeneous Screening Assay
# NIH Chemical Genomics Center [NCGC]
# NIH Molecular Libraries Screening Centers Network [MLSCN]
# Assay Submitter (PI): Dr. Wei Zheng, NCGC/NIH
# The Ras/extracellular-signal-regulated kinase (ERK) mitogen activated protein (MAP) kinase signaling pathway (ERK1/2 cascade) plays is a key role in transmitting signals from the cell surface to the nucleus (Nishida and Gotoh 1993; Chang and Karin, 2001). The cascade is initiated by the small G-protein Ras, which recruits Raf […], where activation occurs. Alternatively, this pathway can be activated by elevating intracellular cAMP.
# Activation of the ERK pathway is essential in increased cell division and cell survival. Sustained and constitutive activation of the ERK pathway, however, has been linked to uncontrolled cell proliferation, increased cell survival, and tumor progression. Thus, the ERK has been as an attractive target for cancer chemotherapy in the past few years (Sebolt-Leopold and Herrera, 2004). […]
# The HTRF kinase assay (components supplied as kit by Cisbio) was chosen for the EGFR and EGFR mutant enzyme assays that applied the time resolved fluorescence resonance energy transfer (TR-FRET) principle. […]
row,SMILES,outcome
1,Cc1nc2c(=O)n(C)c(=O)nc-2n(C)n1,inactive
2,CCn1nc(-c2ccccc2)nc2c(=O)n(C)c(=O)nc1-2,inactive
